Source: PubChem (National Center for Advancing Translational Sciences (NCATS))
Most compounds without a hit are left out; they make up all but 6% or so of the library.
D1 PAM = human D1 dopamine receptor positive modulation. potentiation, % at 10 µM. HEK293 TREx D1 cells, calcium flux, dopamine EC20 potentiation. P21728. hit rate 0.036% among 360,000; in the data active = potentiation above about 30%; also: 0% is about no effect
Target sequence (P21728 whole entry, looked up): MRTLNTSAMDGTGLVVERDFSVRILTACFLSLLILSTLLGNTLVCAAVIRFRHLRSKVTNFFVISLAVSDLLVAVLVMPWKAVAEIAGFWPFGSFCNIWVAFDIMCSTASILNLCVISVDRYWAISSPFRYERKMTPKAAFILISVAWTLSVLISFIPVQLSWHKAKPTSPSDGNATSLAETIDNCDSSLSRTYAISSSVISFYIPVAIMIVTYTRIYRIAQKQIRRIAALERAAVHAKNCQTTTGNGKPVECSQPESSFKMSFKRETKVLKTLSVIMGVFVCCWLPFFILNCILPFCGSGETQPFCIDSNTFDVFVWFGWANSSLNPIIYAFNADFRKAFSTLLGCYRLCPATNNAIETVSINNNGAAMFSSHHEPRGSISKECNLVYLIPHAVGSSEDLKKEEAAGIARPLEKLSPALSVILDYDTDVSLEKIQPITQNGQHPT
D1 ag = human D1 receptor agonism; activation, % at 2 µM; HEK293 T-REx D1 cells, calcium flux, agonist mode; AID 504660; P21728; hit rate 1% among 360,000; in the data active = activation above about 30%; also: 0% is about no effect
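Agonism was scored from calcium flux recorded over 180 s (1 read/s) after pintool compound addition, following a 10-cycle baseline. Cells were inducible force-coupled HEK293 TREx D1, plated overnight at 30 C and loaded with no-wash calcium dye.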
D3 antag = blocks the human D3 dopamine receptor; AID 652054; P35462; max response, negative = inhibition, %; hit rate 2.5% among 360,000; D3R cells, DiscoveRx beta-arrestin luminescence, antagonist mode; active compounds read low; in the data active = max response below about -50%; inconclusive = no clear call, values can overlap the other calls; also: % is scaled to controls: 0 for no effect and ±100 for the full control effect
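Cells plated overnight at 1500 cells/well, then exposed to library compounds with dopamine controls for 90 minutes at 37 degrees C. DiscoveRx reagent added for 30–60 minutes at room temperature; luminescence read, quantitative HTS format.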
D3 ag = activates the human D3 dopamine receptor; D3R DiscoveRx beta-arrestin cells, luminescence, 90 min; P35462; hit rate 0.58% among 410,000; max activation, %; AID 652048; in the data active = max activation above about 30%; also: 0% is about no effect
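Agonist-mode cell screen: cells plated at 1500/well and incubated overnight at 37 °C, then exposed to library compounds for 90 min at 37 °C. Detection reagent was added for 30–60 min at room temperature, and luminescence was read.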
D1 antag = human D1 dopamine receptor antagonism; HEK293 TREx D1 cells, calcium flux, dopamine EC80; active compounds read low; activity change, negative = inhibition, % at 10 µM; hit rate 3.2% among 360,000; AID 504652; in the data active = activity change below about -30%; also: % is scaled to controls: 0 for no effect and ±100 for the full control effect
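Compound effects on dopamine-evoked calcium signalling were measured in tetracycline-induced HEK293 Trex D1 cells. Dopamine at EC80 followed a 180 s compound pre-read, and fluorescence was tracked kinetically for 180 s more.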
* marks the source's active call; other numbers are inactive results; ? = inconclusive; / = no result shown.

SMILES | D1 PAM | D1 ag | D3 antag | D3 ag | D1 antag
CN(C)CC/C=C1\c2ccccc2COc2ccccc21 | -4.7 | 14.2 | -77.3* | -89.3 | -78.8*
O=C(Cn1cnnn1)NCc1ccccc1 | 4.0 | 6.5 | 0.7 | 2.3 | 0.4
COc1cccc(NS(=O)(=O)c2ccc3c(c2)CCCN3C(=O)C2CCC2)c1 | -6.8 | 7.9 | / | 6.0 | -52.2*
COC(=O)C1=C(C)N(Cc2ccccc2)C(=NCC(C)C)N[C@H]1c1cccc(C(F)(F)F)c1 | / | / | 5.2 | 3.0 | /
CC1CCCN(CCCOc2ccc(Cl)cc2Br)C1 (centres undefined) | -4.7 | 15.8 | -68.2* | -9.0 | -51.7*
c1ccc(OCCOCCN2CCc3ccccc3C2)cc1 | -8.9 | 3.6 | -111.1* | -18.5 | 24.1
Cc1ccccc1OCCNc1cc(N2CCN(CCO)CC2)ccc1[N+](=O)[O-] | -11.8 | 33.0* | -64.4* | -13.8 | -19.0
Cc1ccc(CN2C(=O)C(O)(CC(=O)c3ccc(C)cc3)c3ccccc32)cc1 (centres undefined) | 0.2 | -2.4 | / | -17.7 | -2.3
Cc1cccc(C)c1NC(=O)C(c1ccc(C#N)cc1)n1c(=O)c(-c2ccccc2)nc2ccccc21 (centres undefined) | / | / | -60.1* | -18.7 | /
CCN1CCN(CCC(=O)Nc2ccccc2OC)CC1 | -3.5 | 1.9 | ? | -5.2 | 1.1
CC(=O)Nc1ccc(NC(=O)C2CCN(c3cnccn3)CC2)cc1 | 2.4 | 0.1 | / | 0.7 | 2.7
COCOc1cccc(CN2CCC2(C)C(=O)Nc2ccc(OC)c(OC)c2)c1 (centres undefined) | / | / | 11.5 | 2.9 | /
OCC(O)C1OC(c2ccco2)OC(CO)C1O (centres undefined) | / | / | 4.1 | 5.7 | /
Cc1ccc(C)c(N2CCN(S(=O)(=O)c3ccc(-c4cc(C(F)(F)F)on4)s3)CC2)c1 | -2.0 | 1.4 | / | -9.0 | -1.5
Cc1nn(Cc2ccc(Br)cc2)c(C)c1NC(=O)c1nn(C)cc1Cl | 8.8 | 6.6 | -16.0 | -3.9 | -39.1*
Cc1cc2c(s1)c1cnn(Cc3cc(F)ccc3C)c(=O)c1n2C | 6.0 | 2.0 | / | / | 22.7
N#C/C(=C\c1ccc([N+](=O)[O-])o1)c1nc2ccccc2[nH]1 | -6.0 | 40.9* | -28.9 | 45.4* | 9.8
Cc1ccc(S(=O)(=O)N(Cc2ccc(C(F)(F)F)cc2)C(=O)N2CCN(C)CC2)cc1 | -2.8 | 6.3 | 0.1 | 6.9 | -8.8
COc1ccc(Cl)cc1NC(=O)c1c(NCc2sccc2C)sc2c1CCCC2 | 8.2 | 8.1 | / | 0.4 | -19.7
Cc1ccc(NC(=O)CSc2nnc(CNC(=O)c3ccco3)o2)cc1Cl | -4.4 | 5.3 | -0.2 | -1.8 | -4.5
COc1ccc(C(=S)N2CCN(c3cccc(Cl)c3)CC2)c(OC)c1 | 1.1 | -0.5 | -18.2 | -24.5 | 0.2
Cn1c(=O)c(-c2cc(=O)[nH][nH]2)c(O)c2ccccc21 | 5.2 | 0.9 | 0.0 | 2.1 | -6.5
COC(=O)CSc1nc2ccccc2o1 | -5.8 | 1.0 | 6.4 | -3.1 | -36.9*
COc1ccc(-c2ncncc2-c2csc(C)n2)c(O)c1OC | -1.3 | -1.7 | 1.4 | 1.6 | 1.6
Cc1nc2ncnn2c(C)c1CCC(=O)NCCCN1CCN(c2cccc(Cl)c2)CC1 | -7.5 | 1.5 | -52.4* | 9.5 | 1.3
SMILES | D1 PAM | D1 ag | D3 antag | D3 ag | D1 antag
CCCOc1ccc(OCCNC2CCCC2)cc1 | 8.7 | 2.9 | -9.9 | -9.9 | -21.6
COc1ccc2c(c1)O[C@H](c1ccc3c(c1)OCO3)[C@@H](OC(=O)N[C@H]1CCCc3ccccc31)C2=O | -10.2 | -2.2 | 1.4 | 54.2* | -57.3*
Cc1cc(C)n2nc(SCC(=O)N/N=C/c3ccccn3)nc2n1 | 1.4 | 1.2 | 2.0 | 5.5 | -35.6*
Cc1ccccc1C(=O)Nc1nnc(-c2ccc(F)cc2)o1 | -0.4 | -0.7 | -20.6 | -16.9 | -37.0*
CCC(=O)N1CCc2cc(S(=O)(=O)NC(Cc3ccccc3)C(=O)Nc3cccc(OC)c3)ccc21 (centres undefined) | -0.6 | 0.0 | / | -1.9 | 7.2
CC(C)(C)c1ccc(/C=C/C(=O)c2ccc(NC3=NCCCS3)cc2)cc1 | 0.9 | 12.8 | -21.7 | -0.5 | 3.2
CCCN1CCCc2ccccc21 | 6.6 | -0.1 | 24.5 | 10.5 | -31.2*
O=C(NCCc1ccccc1)c1ccc(Cl)c(S(=O)(=O)N2CCOCC2)c1 | -4.2 | 1.2 | -10.2 | 4.5 | 2.9
CCN(CC)CCN(C(=O)CCOc1ccccc1)c1nc2ccc(F)cc2s1 | -2.0 | 0.4 | -26.0 | -13.2 | -9.0
Cc1ccc(S(=O)(=O)N2C[C@H]3[C@H]4C(=O)N(C)C(=O)[C@H]4CC(=O)[C@H]3[C@@H]2c2ccccc2F)cc1 | / | / | 6.2 | 4.3 | /
O=C1c2ccccc2-c2cccc(NS(=O)(=O)c3ccc(C(F)(F)F)cc3)c21 | 0.1 | 54.8* | 21.5 | 0.5 | 3.5
O=S(=O)(NCCc1csc2nc(-c3ccc(F)cc3)nn12)c1ccc(Br)cc1 | -2.6 | 7.2 | / | -9.7 | /
COc1ccc(C)c2sc(N(CCCN(C)C)C(=O)c3ccc4c(c3)OCCO4)nc12 | -13.4 | 66.4* | -7.8 | -21.7 | -21.0
CC(C)NC(=O)C(=O)NCCC1CCCCN1S(=O)(=O)c1cccs1 (centres undefined) | -6.0 | 1.4 | -2.2 | 0.9 | -31.5*
OC(COCc1cccs1)CN1CCCCCC1 (centres undefined) | 0.5 | 3.7 | -10.7 | -4.1 | -2.0
O=[N+]([O-])c1ccc(/C=C/C2=NN(c3ccccc3)C(c3ccco3)C2)o1 (centres undefined) | 0.3 | 97.2* | ? | -7.7 | -4.4
Fc1ccc(Oc2nc(-c3ccccc3)nnc2C(F)(F)F)cc1 | 6.2 | 0.2 | -24.3 | -1.1 | -9.8
CCN1CCN(Cc2cccc(Oc3ccc(Cl)cc3)c2)CC1 | -2.0 | 19.3 | -63.3* | -32.0 | -64.5*
Cc1ccc(-c2cnc(C(O)c3c(C)cccc3C)[nH]2)cc1 (centres undefined) | / | / | -54.7* | -11.8 | /
CN(C)CCNc1nc(-c2ccccc2)nnc1C(F)(F)F | -5.3 | 1.4 | -51.2* | 3.0 | 4.5
Cc1cc(F)ccc1NC(=O)C(c1ccccc1)N1Cc2ccccc2C1=O (centres undefined) | -3.5 | -1.8 | / | -17.4 | -10.3
N#CC1(CCCN2CCCCC2)c2ccccc2CCc2ccccc21 | / | / | -93.0* | -24.3 | /
COc1ccc(NC(=O)C2Cc3c(-c4cccc(C(C)=O)c4)ccnc3O2)cc1OC (centres undefined) | / | / | -19.9 | -1.3 | /
Cc1ccc(Nc2nc(-c3sc(C)nc3C)cs2)cc1 | -2.8 | -0.2 | 11.3 | -3.0 | -13.5
COc1ccc(OC)c(Nc2cc(C(=O)NCc3ccccc3)c3ccccc3n2)c1 | 2.2 | 0.0 | / | -15.6 | -79.8*
